This is part of a sample that, as a whole, favours compounds with a hit. Of some 83,000 tested, about 20% had one in any assay.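 Cells were grown in 96-well plates and exposed to the test compound at a single concentration for 48 hours; results are reported as percent growth, with values below 10 considered active.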 A number with no mark means an inactive call. Activity calls are given as the source filed them.
Experiments:
Experiment in all cases: NCI-60 one-dose screen, 48 h (100 = growth as untreated, 0 = no growth, -100 = all killed)
Conditions in all cases: 10 µM unless noted
NCI-H23 lung = tested on: NCI-H23 lung
NCI-H226 lung = tested on: NCI-H226 lung
NCI-H322M lung = tested on: NCI-H322M lung
HOP-62 NSCLC = tested on: HOP-62 NSCLC
NCI-H460 lung = tested on: NCI-H460 lung
HOP-92 NSCLC = tested on: HOP-92 NSCLC
NCI-H522 lung = tested on: NCI-H522 lung
A549/ATCC NSCLC = tested on: A549/ATCC NSCLC
786-0 renal = tested on: 786-0 renal
COLO 205 colon = tested on: COLO 205 colon
DU-145 prostate = tested on: DU-145 prostate
K-562 leukemia = tested on: K-562 leukemia
MALME-3M melanoma = tested on: MALME-3M melanoma
MDA-MB-231 breast = tested on: MDA-MB-231 breast
RXF 393 renal = tested on: RXF 393 renal
SF-268 CNS = tested on: SF-268 CNS
SF-295 CNS = tested on: SF-295 CNS
SF-539 CNS = tested on: SF-539 CNS
UACC-257 melanoma = tested on: UACC-257 melanoma
M14 melanoma = tested on: M14 melanoma

Row | Structure (SMILES) | growth (NCI-H23 lung) | growth (NCI-H226 lung) | growth (NCI-H322M lung) | growth (HOP-62 NSCLC) | growth (NCI-H460 lung) | growth (HOP-92 NSCLC) | growth (NCI-H522 lung) | growth (A549/ATCC NSCLC) | growth (786-0 renal) | growth (COLO 205 colon) | growth (DU-145 prostate) | growth (K-562 leukemia) | growth (MALME-3M melanoma) | growth (MDA-MB-231 breast) | growth (RXF 393 renal) | growth (SF-268 CNS) | growth (SF-295 CNS) | growth (SF-539 CNS) | growth (UACC-257 melanoma) | growth (M14 melanoma)
1 | O=C(Cc1c(-c2cccc([N+](=O)[O-])c2)n(-c2ncnc3c2c(-c2ccccc2)c(-c2ccccc2)n3Cc2ccccc2)[nH]c1=O)c1ccc(Cl)c(Cl)c1 | 16.1% | 39% | 79.1% | 44.9% | 33.9% | -2.08% (active) | 7.22% (active) | 45% | 63.4% | 60.2% | 51% | 17.6% | -3.97% (active) | 37.4% | 44.9% | 62.3% | 12.2% | 60.7% | 30.9% | 32.6%
2 | COc1ccc(N=Nc2c(N)nn3c(-c4ccc(F)cc4)ccnc23)cc1 | 43.7% | 87.8% | 84.3% | 34.6% | 64.7% | 100% | 86.5% | 43% | 92.3% | 94.4% | 79.9% | 71.9% | 40.4% | 77.2% | 106% | 83.5% | 87.7% | 67.5% | 81.8% | 51.3%
3 | Nc1nnc(-c2cncc(Br)c2)c(-c2c[nH]c3ccc(Cl)cc23)n1 | 84.5% | 74% | 80.9% | 91.9% | 86.9% | 90.9% | 68.1% | 82.9% | 73.9% | 113% | 99.4% | 30.5% | 99.3% | 74.7% | 63.5% | 88.6% | 92.4% | 72.5% | 108% | 86.4%
4 | COc1ccc(/C=C/c2nc3ccccc3n3c(-c4cccc([N+](=O)[O-])c4)nnc23)cc1 | -78.1% (active) | -14.8% (active) | 41% | 25.4% | -35.6% (active) | -48.7% (active) | -72.7% (active) | -4.88% (active) | -74.9% (active) | -70% (active) | -18% (active) | 5.5% (active) | -69.7% (active) | 1.23% (active) | -85.2% (active) | -16.4% (active) | 12.4% | -86.5% (active) | -48.9% (active) | -77.4% (active)
5 | O=C1Nc2ccc(F)cc2/C1=C/C(=O)c1cc2ccccc2oc1=O | 96.1% | 86% | 104% | 97.3% | 104% | 94.7% | -7.22% (active) | 108% | 112% | 105% | 111% | 33.9% | 71.2% | 91.8% | 83.4% | 106% | 108% | 105% | 96.3% | 89.1%
6 | COc1ccc(/C=C/C(=O)c2ccc(S(=O)(=O)NCCNc3nc(N(C)C)nc(N4CCOCC4)n3)cc2)cc1 | 97.7% | 89.6% | 91.7% | 102% | 104% | 93.1% | 64.7% | 91.5% | 80.1% | 110% | 103% | 35.9% | 97.5% | 88.4% | 92.1% | 84.1% | 92.5% | 83.7% | 96.5% | 92.1%
7 | COc1ccc2[nH]c(=O)cc(-n3ncc(C(=O)/C=C/c4cc(OC)c(OC)c(OC)c4)c3C)c2c1 | -45.1% (active) | -21.7% (active) | 5.89% (active) | 0.688% (active) | -30.4% (active) | 44.2% | -81.1% (active) | 8.31% (active) | -15% (active) | -92.5% (active) | -2.23% (active) | 1.01% (active) | -25.7% (active) | 1.48% (active) | -74.8% (active) | 8.19% (active) | 11.3% | -59.8% (active) | -6.58% (active) | -48.3% (active)
8 | CCN1C(=O)N(CC)C2NNC(Sc3c(C(=O)O)c4ccccc4n(CC(C)C)c3=O)=NC21 (stereo not given) | 10.7% | 51.2% | 56.2% | 34.1% | -1.23% (active) | 80.8% | -32.3% (active) | 20.9% | 26.9% | -21.4% (active) | 20% | 5.86% (active) | 48.1% | 15.9% | 81.8% | 55.7% | -14.8% (active) | -29% (active) | 50.3% | 22.4%
9 | FC(F)(F)c1cc2c(Cl)ncnc2n1CCC1CCOCC1 | -14.4% (active) | 39% | -72.6% (active) | 6.11% (active) | -68.8% (active) | 71.5% | -80% (active) | 97.6% | 87.7% | 71.5% | -99.6% (active) | -26.3% (active) | 79.2% | 0.4% (active) | 57.8% | -71.1% (active) | 70.8% | 70.8% | 37.6% | -83.5% (active)
10 | COc1cc(C2CC(c3ccc(Cl)cc3)=Nc3c(N)nc(N)nc3N2)ccc1Oc1nc(Nc2ccc(F)cc2)nc(N(C)C)n1 (stereo not given) | 76.6% | 60.9% | 93.8% | 74.1% | 13.5% | 12.6% | 38.9% | 47.2% | 38.2% | 55.4% | 60% | 8.16% (active) | 54.1% | 23.8% | -4.44% (active) | 52.2% | 53.3% | 63.7% | 47.9% | 43.2%
11 | COc1ccc(N=Nc2c(N)nn3c(-c4ccc([N+](=O)[O-])cc4)ccnc23)cc1 | 105% | 95.2% | 107% | 95.3% | 105% | 94.5% | 91.6% | 104% | 93% | 119% | 105% | 95.1% | 93% | 98.5% | 109% | 98.8% | 97.5% | 99.2% | 97.3% | 104%
12 | COc1ccc(NC(=O)Cn2c(/C=C/c3cccc(OC)c3)nc3ccccc3c2=O)cc1 | 40.8% | 1.28% (active) | 42.3% | -11.5% (active) | 15.2% | 3.74% (active) | 27.3% | 12.8% | -70.7% (active) | 71.6% | 74.3% | 84% | 62.7% | -30.3% (active) | -31.9% (active) | 66.1% | 34.6% | -45.7% (active) | 81.1% | 61.2%
13 | COc1cc(NC(=O)C(C)C)ccc1C(=O)NC(=S)Nc1ccc(S(N)(=O)=O)cc1 | 102% | 115% | 99.7% | 91.6% | 107% | 78% | 76.3% | 106% | 79.6% | 118% | 106% | 108% | 94.4% | 93.1% | 88.7% | 80.8% | 84.2% | 88.9% | 101% | 106%
14 | Clc1ccc(-c2nc3ccc(-c4nnc(SCc5ccccc5)o4)cc3[nH]2)cc1 | 18.3% | 40.3% | 27.6% | 9.18% (active) | 41.4% | 48% | 10.3% | 34.9% | 24.6% | 55.3% | 54.9% | 36.7% | 29.4% | -11.9% (active) | -4.87% (active) | 60% | -73.4% (active) | -28% (active) | 62.2% | 67.9%
15 | Clc1ccc2c(NCCNC34CC5CC(CC(C5)C3)C4)ccnc2c1 | -73.2% (active) | -24.4% (active) | -61.7% (active) | -76.7% (active) | -63.1% (active) | -64.7% (active) | -76.7% (active) | -33% (active) | -79.8% (active) | -58.1% (active) | -42.7% (active) | 2.05% (active) | -80.4% (active) | -72.1% (active) | -86.4% (active) | -62.2% (active) | -90.9% (active) | -89.7% (active) | -66.3% (active) | -83.5% (active)

Reference: PubChem BioAssay (NCI)
